Structures are written as SMILES. Where “and” joins values, the source holds several entries; their conditions need not be identical. Identical values can stand only once.

This assay is described as follows: blood-stage malaria parasite viability loss – strain 3D7, DAPI fluorescence, 100 nL, primary screen (AID 1184).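 Note: parasites grown inside human red blood cells in medium with human serum.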 The following applies: P. falciparum 3D7 growth, 3 d, higher = more signal.
As for `C=C[C@@H](OC)[C@H](O)c1ccc(OCCO)cc1`, the z-score was -0.748 and 0.0067.

With `COC(=O)C1=C(C)N(Cc2ccccc2)C2=C(C(C)=O)C[C@@](O)(C(=O)OC)C(=O)N2[C@@H]1c1ccccc1`, the z-score is 0.467 and 0.637.

Regarding `CO[C@@H]1COC(=O)CC=C[C@H](C)COC(=O)[C@H](C)NC(=O)CC=C[C@H]1C`, the z-score was -0.233.

Regarding `Cc1ccc(S(=O)(=O)N[C@@H]2COC(=O)CC=C[C@@H](C)[C@@H]3C=C[C@H](O)[C@@H](COC(=O)CC=C[C@H]2C)O3)cc1`, the z-score was 1.03 and -1.19.

Regarding `Cc1ccc(S(=O)(=O)OC[C@@H]2CN3[C@@H](CC[C@@H](C)[C@@H]3c3ccc(Br)cc3)C(=O)O2)cc1`, the z-score was -0.17 and -0.013.

Regarding `O=C1[C@H]2[C@H]3[C@H](O)[C@H](O)CC(=NOCc4ccccc4)[C@H]3CC[C@H]2C(=O)N1Cc1ccccc1`, the z-score was -1.76.

With `C=CCN(C(=O)C(c1cccs1)N(C(=O)/C=C\C(=O)O)C(C)(C)CO)C(C)(C)C` (stereo not given), the z-score was 0.37 and -0.0391.

With `CON(C)C(=O)c1nnc2c3ccccc3n(S(=O)(=O)c3ccc(C)cc3)c2n1`, the z-score was -0.248 and -0.675.

Compound `CCOC(=O)NN=C1C[C@@H](O)[C@@H](O)[C@@H]2[C@@H]3C(=O)N(Cc4ccc5c(c4)OCO5)C(=O)[C@@H]3CC[C@@H]12` gave a z-score of 0.132.

Turning to `C[C@@H]1CC[C@H]2C(=O)N3[C@@H](CC[C@@H](C)[C@@H]3c3ccc(-c4ccco4)cc3)C(=O)N2[C@H]1c1ccc(-c2ccco2)cc1`, the z-score was 0.376 and 0.75.

As for `C=CCN1C(=O)[C@]2(O[C@H](CCn3cc(CCO)nn3)[C@@H]([Si](C)(C)c3ccc(OC)cc3)[C@@H]2C)c2cc(N3C(=O)c4cccc5cccc3c45)ccc21`, the z-score is -2.67 and -2.76.

Take `CCOC(=O)c1ccc(NC(=O)O[C@H]2[C@H](OC(=O)Nc3ccccc3)[C@H](OC(=O)Nc3ccccc3)[C@@H](OC)O[C@@H]2CO)cc1`: the z-score was -2.51 and -2.22.

For `C=CCN(C(=O)C(c1cccs1)N(C(=O)/C=C\C(=O)O)C(C)(C)CO)c1ccc(OC)cc1` (stereo not given), the z-score is -0.89 and 0.294.

On to `C[C@@H]1CC[C@@H](C(=O)O)N[C@H]1c1ccc(-c2ccco2)cc1`, for which the z-score is -0.25.

As for `O=C(NN=C1C[C@@H](O)[C@@H](O)[C@@H]2[C@@H]3C(=O)N(Cc4ccc5c(c4)OCO5)C(=O)[C@@H]3CC[C@H]12)OCc1ccccc1`, the z-score worked out at 0.228.

Regarding `C[C@@H]1CN2[C@@H](CC[C@@H](C)[C@@H]2c2ccc(Br)cc2)C(=O)O1`, the z-score was -0.218 and 0.559.

For `CC(C)=CCCC(C)=CCON=C1C[C@@H](O)[C@@H](O)[C@@H]2[C@@H]3C(=O)N([C@@H](C)c4ccccc4)C(=O)[C@@H]3CC[C@H]12`, the z-score is -0.12.

In the case of `CCOC(=O)[C@H](CC(C)C)NC(=O)CCC1CC(OC(=O)NCc2cccc3ccccc23)CC2(CCCC(COC(=O)NCc3ccccc3)O2)O1` (stereo not given in full), the z-score was -1.8.

Turning to `CCCNC(=O)OC[C@H]1O[C@H](CCON=C(C)CCC(=O)OC[C@H]2O[C@H](C#Cc3ccccc3)C=C[C@@H]2Oc2ccc(C)cc2)C=C[C@@H]1Oc1ccc(OC)cc1`, the z-score was -2.1.

Take `C=CCN(CCCCC)C(=O)C1N(c2c(Cl)cccc2CO)C(=O)C2C(C(=O)O)C3C=CC21O3` (stereo not given): the z-score was -1.2 and -1.04.

On to `CC(C)N1CC=CC23O[C@@H]4C=CCCOC(=O)C4[C@H]2C(=O)N(C(C)CO)[C@@H]3C1=O` (stereo not given in full), for which the z-score is -0.819 and -0.728.

Take `CCOC(=O)[C@@H]1CC=C2CC1C(=O)N1CCC[C@@H]1[C@H]2O[Si](C)(C)C(C)(C)C` (stereo not given in full): the z-score is 1.82 and -0.618.

Compound `CC(C)CCN1CCc2nc(-c3ccccc3)c3c(c2C1)CO[C@@H](C)C3` gave a z-score of 1.77.

In the case of `CCOC(=O)c1ccc(NC(=O)O[C@H]2[C@H](OC(=O)Nc3ccccc3)[C@@H](OC(=O)Nc3ccccc3)[C@@H](OC)O[C@@H]2CO)cc1`, the z-score was -1.89 and -2.47.

On to `COC(=O)C1=C(C)N(Cc2ccccc2)C2=C(C(=O)c3ccccc3)[C@H](c3ccccc3)[C@@](O)(C(=O)OC)C(=O)N2[C@@H]1c1ccccc1`, for which the z-score is -0.467 and 0.501.

`CCOC(=O)CCN1C(=O)[C@H]2[C@H]3[C@H](O)[C@H](O)CC(=NNC(=O)OCC)[C@@H]3CC[C@H]2C1=O` returned a z-score of 2.07.

In the case of `C#CCN1C(/C=C/c2ccccc2)C(=O)OC[C@H]1c1ccccc1` (stereo not given in full), the z-score is -2.32 and -1.18.

In the case of `Cc1cc2c(nc1C)CCCN2CC(C)ON=C[C@@H](C)[C@H](OCc1ccccc1)C(C)C` (stereo not given in full), the z-score was 0.5.

`CO[C@H]1COC(=O)CC=C[C@H](C)[C@H](OC)COC(=O)[C@@H](C)COC(=O)CC=C[C@@H]1C`: the z-score was 0.298 and 0.795.

For `COC(=O)C1=C(C)N(Cc2ccccc2)[C@]23O[C@](C(=O)OC)(C(=O)N2[C@@H]1c1ccccc1)[C@H]1CCCC(=O)[C@H]13`, the z-score is 0.0733 and -0.727.

The values above are taken from PubChem BioAssay.
